# Dicer processing: blocks human Dicer maturation of pre-miR-21 | Q9UPY3 | cat-ELCCA pre-miR-21 Dicer processing, chemiluminescence; hits give high values | z-score at 25 µM | 47,000 tested, 6% active | AID 1347074; in the data active = z-score above about 3, passing the limit was not always enough;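 note: plate controls were vehicle for no effect and no enzyme for full effect; higher signal means more uncleaved substrate so more Dicer inhibition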
# * = called active by the depositor; ! = a repeat was not active. Only a selection was taken, and hits are over-represented in it overall.
SMILES,Dicer processing
Cc1cc(OC(=O)N(C)C)nc(SCc2c(F)cccc2Cl)n1,0.04
CSc1ccc(CN2CCN(Cc3cc(Br)ccc3O)CC2)cc1,6.1*
CC1(C)CN=C(Nc2ccc(Cl)cc2)S1,-3.4
O=[P@]1(N(CCCl)CCCl)NCCCO1,-0.61
C[C@]12CC[C@H](O)C[C@H]1CC[C@@H]1[C@@H]2C[C@@H](O)[C@]2(C)[C@@H](C3=CC(=O)OC3)CC[C@]12O,4.5*
O=c1c2ccccc2nc(/C=C/c2ccc3c(c2)OCO3)n1-c1ccccc1O,2.7
CC(O)(CS(=O)(=O)c1ccc(F)cc1)C(=O)Nc1ccc(C#N)c(C(F)(F)F)c1 (stereo not given),0.92
C=CCSc1nc2ccccc2c(=O)n1-c1ccc(OC)cc1,-0.02
N#Cc1ccc(NC(=O)c2c(F)cccc2F)cc1C(F)(F)F,1.3
O=C1C(=Cc2ccco2)C(=O)N(c2ccccc2)C(=S)N1c1ccccc1,3.3*
c1cc2c(cc1CCNCc1ccc3c(c1)OCO3)OCO2,2.5
CCC1=C[C@@H]2CN3CCc4c([nH]c5ccccc45)[C@@](C(=O)OC)(C2)[C@@H]13,-1.4
CC12CCC3C(CC4OCC35CCC(O)C[C@]45Br)C1CCC2O (stereo not given in full),-2.2
N#CC1=C(SCc2ccccc2)SCNC1=O,-1.4
O=C(NC(=S)Nc1ccccc1OC(F)(F)F)Oc1ccccc1,-4.5
O=C(O)CCC(=O)OC1N=C(c2ccccc2Cl)c2cc(Br)ccc2NC1=O (stereo not given),1.4
Clc1cc(Cl)cc(NC2=NCCS2)c1,3.7*!
CCOC(=O)C1=C(N)OC(c2ccccc2)=C(C(=O)OCC)C12C(=O)Nc1ccccc12 (stereo not given),-0.71
O=C(NNS(=O)(=O)c1ccc(C(F)(F)F)cc1)C1(O)CN2CCC1CC2 (stereo not given),0.82
CSC(=NCc1ccccc1Cl)N/C(N)=N\[N+](=O)[O-],0.91
CN1CCc2c(sc3c2C(=O)NC(c2cccnc2)N3)C1 (stereo not given),-1.3
Nc1ccc(Cc2ccc(N)cc2)cc1,7.6*
CC(=O)OC1CCC2(C)C(=CCC3C2CCC2(C)C(OC(C)=O)CCC32)C1 (stereo not given),-1.3
Cc1ccc(NC2=NCCS2)c(C)c1,1.6
CN(C)c1ccc(/C=C/c2nc3ccccc3c(=O)n2-c2ccccc2)cc1,1.8
SMILES,Dicer processing
CSc1ccc(CN2CCN(Cc3ccc(Cl)cc3)CC2)cc1,0.08
CSc1ccc(CN2CCN(Cc3ccccc3Cl)CC2)cc1,0.04
COc1ccc2c(c1)c(C(=O)O)c(C)n2C,0.29
CCc1cc2c(cc1-c1csc(CC#N)n1)C(C)(C)CCC2(C)C,-0.71
CCCCCc1nc2ccccc2c(=O)n1-c1ccc(O)cc1,0.84
COc1ccc(CSC2C(C(=O)NNC(=O)c3ccc(Cl)cc3Cl)C3CCN2CC3)cc1 (stereo not given),-0.38
Cc1ccc2nc(C(F)(F)F)n(-c3ccc(Cl)cc3)c(=O)c2c1,1.8
COc1ccccc1CN1CCN(Cc2cc(Br)ccc2O)CC1,8*
O=C1NC(=O)C(=Cc2ccc(Cl)cc2Cl)C(=O)N1,-2.9
Cc1ccc(-n2c(C)nc3cc(Cl)ccc3c2=O)cc1Cl,-1
CSc1ccc(CN2CCN(Cc3ccc(F)cc3)CC2)cc1,2.4
CC12CCC3(C[C@@H]1CCC1C2CCC2(C)C1CC[C@]2(C)O)OCCO3 (stereo not given in full),0.6
C[C@]12CCC3[C@@H](CC[C@@H]4C[C@H](O)CC[C@]34C)[C@@H]1CCC2=O (stereo not given in full),0.03
N#CC1=C(N)Oc2c(c(=O)oc3ccccc23)C1c1cccnc1 (stereo not given),-1.2

# Source: PubChem
